Test results as given in PubChem BioAssay AID1159580 (chemical genetic matrix, 2015).
“And” between values parts separate entries of the source, which are not always exact repeats. Equal values may be shown once. Hit rate of the full screen: of about 5,500 compounds, about 2,000 (36%) were called active. About 18% were inconclusive and are not listed. No stated cut-off is given here; in the data, active means normalized growth mostly below about 0.91 (no sharp cut-off); inconclusive means no clear call, values can overlap the other calls; inactive means mostly above about 0.92. The list shows a part of the results.

Assay: chemical genetic growth profiling, strain panel (AID 1159580);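 further: tested at 20 µM; growth read once vehicle control cultures reached saturation at 30 °C; 1 = growth at the plate median or of vehicle wells; lower values mean less growth of the strain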
Details: S. cerevisiae deletion strains, growth OD

Measured: normalized growth

O=C(C1CCCCC1)N1CC(=O)N2CCc3ccccc3C2C1 (stereo not drawn)
inactive: locus YAL021C, strain ccr4, hits give low values 0.999 | locus YAL026C, strain drs2, hits give low values 1 | locus YAL030W, strain snc1, hits give low values 1.01 | locus YAL040C, strain CLN3, hits give low values 1.05 | locus YBL061C, strain skt5, hits give low values 1.01 | locus YBR009C, strain hhf1, hits give low values 1.01 | locus YBR021W, strain FUR4, hits give low values 0.993 | locus YBR023C, strain chs3, hits give low values 1.02 | locus YBR171W, strain sec66, hits give low values 1.01 | locus YBR229C, strain ROT2, hits give low values 1 | locus YBR231C, strain swc5, hits give low values 0.983 | locus YBR279W, strain paf1, hits give low values 1.01 | locus YCL011C, strain gbp2, hits give low values 1.03 | locus YCL016C, strain dcc1, hits give low values 1.04 | locus YCL029C, strain bik1, hits give low values 1.01 | locus YCL061C, strain MRC1 (second series), hits give low values 1 | locus YCL061C, strain MRC1, hits give low values 1.01 | locus YCL069W, strain vba3, hits give low values 1.01 | locus YCR088W, strain abp1, hits give low values 1.01 | locus YDL005C, strain med2, hits give low values 1.01 | locus YDL035C, strain GPR1, hits give low values 1 | locus YDL040C, strain nat1, hits give low values 0.992 | locus YDL074C, strain BRE1, hits give low values 1.01 | locus YDL101C, strain DUN1, hits give low values 1.01 | locus YDL134C, strain PPH21, hits give low values 1 | locus YDL185W, strain tfp1, hits give low values 1.01 | locus YDL192W, strain arf1, hits give low values 1.01 | locus YDR001C, strain nth1, hits give low values 1 | locus YDR069C, strain doa4, hits give low values 0.978 | locus YDR101C, strain arx1, hits give low values 1.03 | locus YDR137W, strain rgp1, hits give low values 1.03 | locus YDR159W, strain sac3, hits give low values 0.976 | locus YDR162C, strain NBP2, hits give low values 1 | locus YDR195W, strain ref2 0.981 | locus YDR297W, strain sur2, hits give low values 1.01 | locus YDR318W, strain mcm21, hits give low values 1.02 | locus YDR334W, strain swr1, hits give low values 1.01 | locus YDR335W, strain msn5, hits give low values 0.999 | locus YDR363W, strain ESC2, hits give low values 1.04 | locus YDR388W, hits give low values 1.01 | locus YDR392W, strain spt3, hits give low values 0.862 | locus YDR502C, strain sam2, hits give low values 1.01 | locus YEL003W, strain gim4, hits give low values 0.995 | locus YEL037C, strain rad23, hits give low values 0.999 | locus YEL061C, strain CIN8 (second series), hits give low values 1 | locus YEL061C, strain CIN8, hits give low values 1 | locus YER002W, strain NOP16, hits give low values 1.01 | locus YER015W, strain faa2, hits give low values 1 | locus YER016W, strain bim1, hits give low values 0.989 | locus YER110C, hits give low values 1.02 | locus YER111C, strain swi4, hits give low values 1 | locus YER155C, strain BEM2 (second series), hits give low values 0.913 | locus YER155C, strain BEM2, hits give low values 1 | locus YER167W, strain BCK2, hits give low values 1 | locus YFR010W, strain ubp6, hits give low values 1.01 | locus YGL078C, strain dbp3, hits give low values 1.01 | locus YGL086W, strain mad1, hits give low values 1.01 | locus YGL167C, strain pmr1, hits give low values 1.01 | locus YGL173C, strain kem1, hits give low values 1 | locus YGL227W, strain vid30, hits give low values 1.01 | locus YGL240W, strain doc1, hits give low values 0.978 | locus YGL248W, strain PDE1, hits give low values 1.01 | locus YGL253W, strain hxk2, hits give low values 0.982 | locus YGR078C, strain PAC10, hits give low values 1 and 1.01 | locus YGR135W, strain pre9, hits give low values 0.998 | locus YGR252W, strain gcn5, hits give low values 0.953 | locus YHR013C, strain ard1, hits give low values 0.988 | locus YHR027C, strain rpn1, hits give low values 1.01 | locus YHR030C, strain SLT2, hits give low values 1 and 1.01 | locus YHR079C, strain IRE1 (second series), hits give low values 1.01 | locus YHR079C, strain IRE1, hits give low values 1.01 | locus YHR094C, strain hxt1, hits give low values 1.01 | locus YHR129C, strain ARP1, hits give low values 0.992 | locus YHR142W, strain chs7, hits give low values 1 | locus YHR200W, strain rpn10, hits give low values 1.01 | locus YIL066C, strain RNR3, hits give low values 1.01 | locus YIL073C, strain SPO22, hits give low values 1.01 | locus YIL125W, strain kgd1, hits give low values 1.01 | locus YIR030C, strain dcg1, hits give low values 1.01 | locus YJL092W, strain hpr5, hits give low values 1 | locus YJL095W, strain BCK1 (second series), hits give low values 1.01 | locus YJL095W, strain BCK1, hits give low values 0.974 and 1.03 | locus YJL115W, strain asf1, hits give low values 1.01 | locus YJL129C, strain trk1, hits give low values 0.997 | locus YJL134W, strain LCB3, hits give low values 1 | locus YJL154C, strain vps35, hits give low values 1 | locus YJL164C, strain tpk1, hits give low values 1.02 | locus YJL166W, strain qcr8, hits give low values 1.02 | locus YJL168C, strain set2, hits give low values 1.01 | locus YJL187C, strain SWE1 (second series), hits give low values 1.01 | locus YJL187C, strain SWE1, hits give low values 1.01 | locus YJR043C, strain POL32, hits give low values 1.01 | locus YJR066W, strain TOR1, hits give low values 0.939
